± gives the standard deviation of the averaged measurements.
Each molecule was assayed on MDAMB468 (assay: cell proliferation (confluence) relative to DMSO control; higher = less growth inhibition). Settings: 5 uM; 6 d.
Description: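 Epigenetic chemical probe screen: 15 TNBC cell lines, 500 cells per well in 384-well plates, treated with 5 uM of each of 36 SGC probes for 6 d. Confluency was imaged by IncuCyte ZOOM and normalised to DMSO control wells. Four replicate wells per compound.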

Going from CCOC(=O)CCNc1cc(N2CCc3ccccc3CC2)nc(-c2ccccn2)n1 to CCOC(=O)CCNc1cc(N2CCc3ccccc3CC2)nc(-c2cccnc2)n1, the cell proliferation rises from 9.55 ± 1.9% to 71.9 ± 10%.

COc1cc(-c2cn(C)c(=O)c3cnccc23)c(OC)cc1CN(C)C and COc1cc(C#N)ccc1S(=O)(=O)Nc1ccc2c(c1)cc(C)c(=O)n2C are within error of each other in cell proliferation: 53.6 ± 13% for the first, 40.4 ± 6.3% for the second.

O=C([C@@H](Cc1cccc(C(F)(F)F)c1)NS(=O)(=O)c1cc(F)c2c(c1)CCNC2)N1CCCC1 and CCn1cc(-c2cccc(C(F)(F)F)c2)c2sc(C(=N)NC3CCS(=O)(=O)CC3)cc2c1=O are within error of each other in cell proliferation: 50.5 ± 25% for the first, 29.1 ± 4.8% for the second.

Compared with Clc1cc2c(NC3CCCC3)nnc(-c3ccncc3)c2cc1Cl, O=C(NC[C@H](O)CN1CCc2ccccc2C1)c1ccnc(NC2CCC2)c1 is lower in cell proliferation: 56.9 ± 7.9% for the first, 32 ± 1.8% for the second.

Going from CCCc1cc(C)[nH]c(=O)c1CNC(=O)c1cc(-c2ccnc(N3CCN(C)CC3)c2)cc2c1cnn2C(C)C to CCCc1cc(C)[nH]c(=O)c1CNC(=O)c1cc(-c2ccc(N3CCN(C(C)C)CC3)nc2)cc2c1cnn2C(C)C, the cell proliferation falls from 67.7 ± 12% to 13.3 ± 14%.

Compared with COc1c(C)cc(NC(=O)c2nn(Cc3ccc(F)cc3)c3c2CN(C(=O)c2ccc[nH]2)C[C@]3(C)C(N)=O)cc1C, CC[C@H](C)n1cc(C)c2c(C(=O)NCc3c(C)cc(C)[nH]c3=O)cc(-c3ccc(N4CCNCC4)nc3)cc21 is lower in cell proliferation: 35.5 ± 4.7% for the first, 15.4 ± 9% for the second.

CNCCN1CCC(OCc2ccccc2)CC1 and COc1ccccc1C(=O)Nc1cc2c(cc1N1CCCC1)n(C)c(=O)n2C are within error of each other in cell proliferation: 37.4 ± 6.8% for the first, 39.3 ± 3.8% for the second.

COc1cc2c(NC3CCN(C(C)C)CC3)nc(C3CCCCC3)nc2cc1OCCCN1CCCC1 and COc1cc2c(cc1OCCCN1CCCC1)N=C(N)C21CCC1 are within error of each other in cell proliferation: 67.2 ± 8% for the first, 71.6 ± 11% for the second.

CN(C)[C@H]1CN(C2CCc3cccc(F)c32)C[C@@H]1c1ccc(N2CCN(S(C)(=O)=O)CC2)cc1 (some centres not stated) and Cc1cc(=O)n(C)c2cc(N3C(=O)CC[C@H](NS(=O)(=O)CC(C)C)[C@H]3c3ccc(Cl)cc3)ccc12 are within error of each other in cell proliferation: 62.7 ± 4.4% for the first, 59.3 ± 2.4% for the second.

Going from CC(C)Oc1ccc(-c2c[nH]cc2CN(C)CCO)cc1 to CC(C)Oc1ccc(-c2c[nH]cc2CN(C)CCN)cc1, the cell proliferation falls from 37 ± 7.3% to 19.3 ± 5.7%.

First: CCCc1cc(C)n(C)c(=O)c1CN(C)C(=O)c1cc(-c2ccc(N3CCN(C(C)C)CC3)nc2)cc2c1cnn2C(C)C
Second: CCC(=O)N1CCOc2c(cc(-c3ccc(OC)c(OC)c3)cc2OC[C@H]2CCCN(C)C2)C1
The cell proliferation of the first is higher: 70.4 ± 6.3% for the first, 37.1 ± 9% for the second.

Going from COc1ccccc1S(=O)(=O)Nc1ccc2c(c1)CN(C)C(=O)N2 to CCCOc1ccn2c(C(C)=O)cc(-c3ccccc3S(C)(=O)=O)c2c1, the cell proliferation rises from 23.2 ± 2.7% to 66 ± 5.1%.

First: O=C(NCC(=O)N1CCCC1)Nc1ccc2cnccc2c1
Second: O=C(c1ccc(C(=O)N2CCC(N3CCCC3)CC2)c(Nc2ccccc2)c1)N1CCC(N2CCCC2)CC1
The cell proliferation of the first is lower: 40.6 ± 15% for the first, 74.9 ± 8.6% for the second.

CCN(C(=O)CO)[C@H]1CN(/C(=N\C#N)Nc2cccc(OC(F)F)c2)N=C1c1ccc(Cl)c(Cl)c1 and Cn1cc(CCn2cnc(-c3cnn(C)c3)c2-c2ccc(C#N)cc2)cn1 are within error of each other in cell proliferation: 55.2 ± 6% for the first, 55.5 ± 13% for the second.

First: COc1ccc(CCc2nc3cc(-c4c(C)noc4C)ccc3n2C[C@H](C)N2CCOCC2)cc1Cl
Second: Cc1nnc2c3ccccc3c(N[C@@H](C)[C@H](c3ccccc3)N(C)C)nn12 [L-moses]
The cell proliferation of the first is lower: 32.8 ± 4% for the first, 41 ± 3.8% for the second.

Compared with O=C(/C=C/N1C[C@H]2C[C@@H]1CN2c1ccccn1)c1ccccc1O, CC(C)N(CCCNC(=O)Nc1ccc(C(C)(C)C)cc1)C[C@H]1O[C@@H](n2cc(Br)c3c(N)ncnc32)[C@H](O)[C@@H]1O is lower in cell proliferation: 75.6 ± 6.1% for the first, 54.2 ± 14% for the second.

From the supplement of paper PMC9337992
